{
  "source": "PubChem BioAssay (NCI)",
  "note": "“And” between values parts separate entries of the source, which are not always exact repeats. Identical values can stand only once. Compounds without any hit were thinned out: in the full panel of roughly 83,000, 20% have a hit.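 Single-dose data. Exposure time 48 hours. Values below 10 considered active.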 The source made the active and inactive calls.",
  "data": [
    {"test_system": "MDA-MB-468 breast", "assay": "NCI-60 one-dose screen, 48 h (100 = growth as untreated, 0 = no growth, -100 = all killed)", "conditions": "10 µM unless noted", "values": [
      {"compound": "COc1ccc(-c2nnc3n(C)c(=O)c4ccccc4n23)cc1O", "growth": "-2.48% (active)"},
      {"compound": "c1cc(-c2nc3ccc4[nH]ncc4c3c3c2CCCC3)[nH]n1", "growth": "43.6% (inactive)"},
      {"compound": "COCCOc1cc2ncnc(N3CCN(S(=O)(=O)c4ccccc4Cl)CC3)c2cc1OCCOC", "growth": "57.1% (inactive)"},
      {"compound": "C=CCOC(=O)C1=C(C)N(CC)C(=O)NC1c1c(Cl)n(C)c2ccccc12", "note": "(stereo not given)", "growth": "107% (inactive)"},
      {"compound": "NCCCNc1nc2ccccc2c2c(=O)c3cc(F)cc(F)c3sc12", "growth": "70.3% (inactive)"},
      {"compound": "CC1(C)CC[C@]2(C(=O)Nc3ccccn3)CC[C@]3(C)C(=CC[C@@H]4[C@@]5(C)C/C(=C/c6ccncc6)C(=O)C(C)(C)[C@@H]5CC[C@]43C)[C@@H]2C1", "growth": "19.2% (inactive)"},
      {"compound": "Cc1cc2c(cc1C)N(C(=O)CCl)CC(=O)N2", "growth": "-12.6% (active)"},
      {"compound": "N#CSCC1CC(O)(c2ccccc2)CC(c2ccc(Cl)cc2)O1", "note": "(stereo not given)", "growth": "47.3% (inactive)"},
      {"compound": "CC(C)OC(=O)NNC(=O)c1ccncc1", "growth": "118% (inactive)"},
      {"compound": "CNC(=O)c1c(NC(=O)c2ccc(C(C)C)cc2)sc2c(CN(C)C)c(O)ccc12", "growth": "86.3% (inactive)"},
      {"compound": "CCOC(=O)CC(=O)CSC1=NC2C(NN1)N(C)C(=O)N2C", "note": "(stereo not given)", "growth": "12.2% (inactive)"},
      {"compound": "C=CC(=O)Nc1cccc(Nc2nc(Nc3ccc(OCCOC(F)F)cc3)ncc2F)c1", "growth": "-27.9% (active)"},
      {"compound": "O=C(Nc1cccc(C(F)(F)F)c1)c1cc(-c2ccc(F)cc2F)ccc1O", "growth": "-5% (active)"},
      {"compound": "COc1cc2nc(-c3ccc(-c4nn[nH]n4)cc3)[nH]c(=O)c2cc1OC", "growth": "104% (inactive)"},
      {"compound": "CC1(C)NC2=C(C(Nc3cccnc3)N1)C(c1ccc([N+](=O)[O-])cc1)C(C(=O)c1ccc(N=[N+]=[N-])cc1)O2", "note": "(stereo not given)", "growth": "115% (inactive)"},
      {"compound": "COc1ccccc1C(OC(C)=O)OC(C)=O", "growth": "98% (inactive)"},
      {"compound": "Oc1c(I)cc(I)cc1CN(Cc1ccccn1)Cc1ccccn1", "growth": "8.74% (active)"},
      {"compound": "O=C(CI)NC(=O)NC(=O)NCc1ccccc1", "growth": "65.5% (inactive)"},
      {"compound": "Cn1c(=O)c2c(nc(Nc3cc(=O)[nH]c(=O)[nH]3)n2Cc2ccccc2)n(C)c1=O", "growth": "84.7% (inactive)"},
      {"compound": "Cc1nc2sc(C(=O)Nc3cccc4ncccc34)c(N)c2cc1C(C)O", "note": "(stereo not given)", "growth": "44.9% (inactive)"},
      {"compound": "CCCC[N+](C)(N)CCCC", "growth": "106% (inactive)"},
      {"compound": "O=C(O)C(c1ccccc1)C(O)c1ccccc1", "note": "(stereo not given)", "growth": "101% (inactive)"},
      {"compound": "CCOC(=O)c1nnn(C(Cc2ccccc2Cl)C(=O)OCC)c1C", "note": "(stereo not given)", "growth": "110% (inactive)"},
      {"compound": "Cn1cc(-c2nc(N)nnc2-c2c[nH]c3ccccc23)c2cc(Br)ccc21", "growth": "33% (inactive)"},
      {"compound": "COc1ccc(-c2nnc(-c3c(-c4ccccc4)nc4ncccn34)o2)cc1OC", "growth": "99.1% (inactive)"},
      {"compound": "Clc1ccc(-c2nc(-c3cccs3)cn3ccnc23)cc1", "growth": "-11.1% (active)"},
      {"compound": "CCCc1cccc(CCC)c1O", "growth": "118% (inactive)"},
      {"compound": "CC/C=C\\CCC/C=C1/C(=O)C=C[C@@H]1C/C=C\\CCCC(=O)OC", "growth": "68.7% (inactive)"},
      {"compound": "O=C1OC(Oc2ccc(Br)cc2)(c2ccccc2)c2ccccc21", "note": "(stereo not given)", "growth": "69.8% (inactive) and 75.1% (inactive)"},
      {"compound": "Cn1cnc2c(F)c(Nc3ccc(Br)cc3Cl)c(C(=O)NOCCO)cc21", "growth": "92.5% (inactive)"},
      {"compound": "O=S(=O)(O)c1ccc(N=Nc2ccc(N=Nc3cccc4ccccc34)c(S(=O)(=O)O)c2)cc1", "growth": "89.8% (inactive)"},
      {"compound": "Cn1c(=O)c2c(ncn2CCC(=O)Nc2ccc(F)cc2)n(C)c1=O", "growth": "106% (inactive)"},
      {"compound": "Oc1ccc(CSc2nnc(-c3cnccn3)n2-c2ccccc2)c2cccnc12", "growth": "5.53% (active)"},
      {"compound": "COc1ccc(C(=O)/C=C/c2cc(-c3ccc(OC)c(OC)c3)n[nH]2)cc1OC", "growth": "-71.6% (active)"},
      {"compound": "C[C@]12CC[C@@H]3c4cc(O)c(O)cc4CC[C@H]3[C@@H]1CC[C@@H]2O", "growth": "72.1% (inactive)"},
      {"compound": "CC(c1ccccc1)N1CSc2nc3ncncc3n2C1", "note": "(stereo not given)", "growth": "-0.761% (active)"},
      {"compound": "CCC(C)[C@H](NC(C)=O)C(=O)N[C@@H](CCCNC(=N)N)C(=O)N[C@@H](CCCCN)C(=O)N[C@@H](CC1CCC(O)CC1)C(=O)NC(C(=O)N[C@@H](CCSC)C(=O)N[C@@H](CCCNC(=N)N)C(=O)N[C@@]1(C)CCC/C=C\\CCC[C@@](C)(C(=O)NC(C(=O)N[C@@H](CCC(=O)O)C(=O)N[C@@H](CC(C)C)C(=O)N[C@H](C(=O)N[C@@H](CCC(=O)O)C(N)=O)C(C)C)[C@@H](C)O)NC(=O)[C@H](CCC(N)=O)NC(=O)[C@H](CC(C)C)NC(=O)[C@H](CC(C)C)NC1=O)[C@@H](C)O", "note": "(stereo not given in full)", "growth": "99.7% (inactive)"},
      {"compound": "CC(C)Nc1cc(-c2c[nH]c(C(=O)N[C@H](CO)c3cccc(Cl)c3)c2)c(Cl)cn1", "growth": "43.6% (inactive)"},
      {"compound": "N#Cc1c(-c2ccc(O)cc2)c2c(N)nn(-c3ccccc3)c2[nH]c1=O", "growth": "111% (inactive)"},
      {"compound": "Cc1cc2c(cc1[N+](=O)[O-])NC(CNC(C)C)CC2", "note": "(stereo not given)", "growth": "83.3% (inactive)"}
    ]}
  ]
}
